# Screening data from PubChem.
# Many of the other results were omitted from the sample, so hits are more common in it than they were.
# Shiga toxin inh: inhibitors of Shiga toxin in Vero cells. 9.2% of 290,000 active. inhibition, % at 38.7 µM. Vero cells, Shiga toxin protein synthesis inhibition reporter; in the data active means inhibition mostly above about 28%, no sharp cut-off; inactive means mostly below about 43%; further: 0% is about no effect
# AMA1-RON2 inh: AMA1-RON2 (P. falciparum) interaction inhibition. AlphaScreen AMA1-biotinylated RON2 peptide binding. 0.2% of 360,000 active. Potency, µM (top dose mostly 58.2 µM), for inactives: at the top dose activity change, negative = inhibition, hits mostly inhibitors;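 further: potency means the concentration at half of the fitted maximal effect; 0% = vehicle wells and -100% = peptide control; nearly all actives have a fitted effect of over 45% in size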
#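 AMA1 (3D7) with his tag at 25 nM final met compounds first, then biotinylated RON2 peptide at 25 nM; detection used donor plus acceptor beads, 10 µg/mL apiece, read by AlphaScreen after 30 min at room temperature.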
# AmpC no deterg: AmpC beta-lactamase inhibition without detergent | P00811 | AmpC nitrocefin hydrolysis, absorbance 480 nm, 0.0001% Triton | Potency, µM (highest dose often 57.1 µM), for the others: at the top dose activity change, negative = inhibition, usual class: inhibitors | 0.52% of 330,000 active | AID 485341;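 further: potency means the concentration at half of the fitted maximal effect; plate controls were no compound for no effect and no enzyme for full effect; nearly all actives have a fitted effect of over 20% in size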
# Target sequence (P00811 whole entry, looked up): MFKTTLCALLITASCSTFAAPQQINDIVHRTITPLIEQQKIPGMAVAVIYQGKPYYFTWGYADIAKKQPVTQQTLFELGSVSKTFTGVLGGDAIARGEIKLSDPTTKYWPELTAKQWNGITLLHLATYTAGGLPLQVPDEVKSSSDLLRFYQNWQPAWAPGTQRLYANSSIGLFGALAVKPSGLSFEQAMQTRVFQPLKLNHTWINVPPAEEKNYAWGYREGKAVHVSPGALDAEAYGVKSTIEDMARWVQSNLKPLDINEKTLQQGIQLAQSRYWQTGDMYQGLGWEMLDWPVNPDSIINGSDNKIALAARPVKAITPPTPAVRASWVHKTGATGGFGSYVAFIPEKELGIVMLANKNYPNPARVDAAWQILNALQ
#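 AmpC (5.3 nM in the dispensed reagent) in 20 mM phosphate pH 7.0 with 0.01% (detergent screen) or 0.0001% Triton X-100 was preincubated with compounds for 15 min at room temperature. Nitrocefin was then added from an 800 uM solution, and hydrolysis was followed at 480 nm.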
# AmpC inh detg: blocks E. coli AmpC beta-lactamase in detergent assay | P00811 | AmpC hydrolysis of nitrocefin, absorbance 480 nm, 0.01% Triton | Potency, µM (highest dose often 114 µM), for the others: at the top dose activity change, negative = inhibition, usual class: inhibitors | 0.041% of 370,000 active | AID 485294;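 further: potency means the concentration at half of the fitted maximal effect; 0% = no-compound wells and -100% = no-enzyme wells; nearly all actives have a fitted effect of over 25% in size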
#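 AmpC (5.3 nM in the dispensed reagent) in 20 mM phosphate pH 7.0 with 0.01% (detergent screen) or 0.0001% Triton X-100 was preincubated with compounds for 15 min at room temperature. Nitrocefin was then added from an 800 uM solution, and hydrolysis was followed at 480 nm.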
# Cycloheximide cs: counter-screen hit for Shiga toxin inhibitors, cycloheximide | cell reporter, cycloheximide protein synthesis inhibition counterscreen | max response, % | 12% of 300,000 active | AID 2314; in the data active means max response mostly above about 13%, no sharp cut-off; inactive means mostly below about 14%; further: read at 38.3 µM for the half of the compounds with a filed dose; 0% is about no effect
# SARS PLP yeast: inhibitors of SARS-CoV papain-like protease in yeast. S. cerevisiae expressing SARS-CoV PLpro, growth rescue. Potency, µM (top dose mostly 32.9 µM), for the others: at the top dose activity, positive = growth rescue, hits mostly activators. 0.19% of 330,000 active. AID 485353; calls by dose curve; further: potency means the concentration at half of the fitted maximal effect; 0% is about no effect; nearly all actives have a fitted effect of over 55% in size
# Numbers without * were called inactive; u = inconclusive; x = no result shown; [ ] = another dose, or the depositor's remark. Unless noted, the call rests on the fitted dose curve; in most records, active means well fitted curve in the direction sought with a large enough effect; inconclusive means small, poorly fitted or top-dose-only effect, or another doubt; inactive means no such curve, though single readings can be large; an effect the other way counts as inactive or inconclusive.
SMILES,Shiga toxin inh,AMA1-RON2 inh,AmpC no deterg,AmpC inh detg,Cycloheximide cs,SARS PLP yeast
CN(C)S(=O)(=O)c1ccc(SCC(=O)Nc2ccc3c(c2)OCCO3)nc1,x,16.2%,-17.7%,-9.9%,x,-1.2%
O=C1C(=C(O)c2ccccc2)C(=O)c2ccccc21,23.7,-5.3%,-29.3%,-12.2%,14.2*,0.3%
C[n+]1c(/C=C/c2ccc3c(c2)OCO3)ccc2ccccc21,95.0*,12.5%,-14.8%,u,50.9*,-3.7%
Cc1nnc(SCC(=O)NC(=O)NCCC(C)C)s1,-3.4,-1.0%,-15.3%,-14.5%,-3.6,-3.2%
O=C(Cc1ccccc1F)Nc1ccc(SC(F)F)cc1,56.7*,-8.2%,-20.4%,u,90.7*,-4.5%
CCCCC(CC)CN1C(=O)/C(=C/c2ccncc2)SC1=S (centres undefined),-9.4,-4.2%,-11.5%,-8.5%,7.2,8.7%
CCOc1ccc(C(=O)NC2CC3CCCC(C2)N3CC(C)C)cc1 (centres undefined),-14.7,-5.5%,-21.1%,-6.6%,0.4,-0.1%
CSc1nc2sc3c(c2c(=O)n1-c1ccccc1)CCC(C(C)(C)C)C3 (centres undefined),x,x,x,14.7%,x,x
O=C(CN1CCN(S(=O)(=O)c2ccc(F)c(Cl)c2)CC1)N1CCOCC1,x,7.0%,59.1%,0.2%,x,x
Cc1cc2nc(-c3cccc(NC(=O)c4ccc(Br)o4)c3)oc2cc1C,80.2,-2.1%,-11.4%,0.0%,41.1*,13.5%
CCc1ccc(CNC(=O)Cn2nc(-c3ccc(C)cc3)ccc2=O)cc1,17.4,x,95.4%,-9.5%,-0.5,-0.4%
O=C1S/C(=C\c2ccc(N3CCOCC3)o2)C(=O)N1c1ccccc1,153.3*,64.2%,14.3%,2.3%,30.6*,-1.8%
O=C(/C=C/c1ccccc1)NCCC1=CCCCC1,39.5*,16.1%,-29.4%,-12.1%,38.3*,-35.0%
CC1Sc2ccc(S(=O)(=O)CCC(=O)NC3CCCC(C)C3C)cc2NC1=O (centres undefined),2.2,6.2%,-4.0%,3.5%,4.9,-1.0%
O=C(O)[C@@H]1CCCN1S(=O)(=O)c1cccc(S(=O)(=O)N2CCC[C@H]2C(=O)O)c1,12.6,-0.1%,-12.2%,-18.4%,-1.3,6.3%
O=C1/C(=C/c2ccc(F)cc2)Oc2cc(OC(=O)N3CCOCC3)ccc21,39.2,-4.0%,-11.0%,-0.5%,-2.0,0.5%
COc1cc(/C=N/N=C2/NC(=O)C(CC(=O)O)S2)ccc1OCc1ccc(Cl)cc1 (centres undefined),38.5,55.0%,-19.7%,u,20.1*,28.0%
COc1cccc2c1nc(C)c1cc(C)oc12,40.0,0.0%,-2.4%,u,36.3*,-7.6%
Cc1ccc(N2C(=O)CC(=O)NC2=O)cc1Cl,-0.5,0.4%,-42.9%,2.2%,1.5,5.1%
Cc1cc(-c2ccc(F)cc2)nc2cc(C(N)=O)nn12,-4.0,-5.2%,-39.8%,-1.3%,-0.2,-6.6%
COC(=O)c1ccccc1SC(CC(=O)c1ccccc1)c1ccc(F)cc1 (centres undefined),107.3*,-2.0%,-5.2%,-7.0%,55.9*,-0.6%
COC(=O)c1cccc(C(=O)Nc2cnc3ccccc3c2)n1,39.4,11.2%,-20.9%,u,18.3,-18.9%
CCOC(=O)c1sc(NC(=O)c2cccs2)cc1C,141.4*,3.0%,-39.6%,-1.5%,31.7*,-2.5%
Clc1ccccc1-c1nc(N/N=C/c2cccnc2)c2ccccc2n1,-17.3,0.0%,-8.1%,3.4%,-5.4,-17.4%
CCOC(=O)N1CCN(C(=O)c2ccc(NC(C)=O)cc2)CC1,1.8,3.6%,-24.9%,-12.5%,-2.1,0.2%
SMILES,Shiga toxin inh,AMA1-RON2 inh,AmpC no deterg,AmpC inh detg,Cycloheximide cs,SARS PLP yeast
Cc1cc(C(=O)CN2C(=O)C(=O)N(CC(C)C)C2=O)c(C)n1-c1ccccc1F,60.9,-9.2%,-2.5%,2.3%,16.9*,1.8%
CCN1C(=O)CSC1=Nc1ccccc1Cl,-1.8,2.5%,-4.1%,-8.9%,-2.8,1.0%
CCc1ccc(-c2csc(NC(=O)Oc3ccccc3)n2)cc1,192.6*,-4.5%,-37.1%,-14.4%,24.8*,-66.3%
CC(C)c1nnc(NC(=O)c2cccc(NC(=O)C(F)(F)F)c2)s1,84.4*,15.5%,-11.9%,-2.4%,46.9*,2.0%
O=C(Nc1cc2c(oc1=O)CCCC2=O)c1ccccc1,17.2*,-11.3%,-8.5%,-11.9%,33.2*,-10.3%
CC(=O)c1ccc(NC(=O)c2onc(C)c2Cl)cc1,95.6*,6.1%,-8.5%,-1.9%,39.3*,0.1%
Cc1cccc(NC(=O)CSc2nc3ccccc3o2)c1,119.3*,12.4%,-26.1%,1.2%,38.1*,-12.9%
CCCc1c(C(=O)NNc2ccccc2OC)cnn1-c1ccccc1,40.9*,u,-1.6%,-2.5%,23.5*,-0.6%
Cc1cc(/C=N/Nc2ccc([N+](=O)[O-])cn2)c(C)n1-c1ccccc1,77.5*,40.0%,-23.7%,0.3%,27.1*,-9.1%
COc1ccc(/C=C/C(=O)NC2=NCCS2)cc1OC,69.7*,15.2%,1.9%,0.6%,37.8*,1.9%
CCOc1ccc(C(=O)N/N=C/c2ccc(SC)cc2)cc1,0.0,4.0%,-15.0%,-1.4%,-1.9,-1.4%
O=C(Nc1ccc2oc(-c3cccnc3)nc2c1)c1ccc(Br)o1,-6.4,5.5%,-12.0%,0.5%,-4.1,-7.5%
O=c1oc2ccccc2cc1-c1nc2c(s1)CCCC2,56.0*,33.2%,-23.5%,-1.9%,31.2*,-8.2%
O=C(Nc1ccc(F)cc1)Nc1ccc2c(c1)CCC2,68.3*,-5.2%,-29.8%,-3.7%,48.7*,0.3%
COc1ccc(-c2coc3cc(O)ccc3c2=O)cc1,x,-3.4%,x,x,x,x
COc1cccc(OCCNC(=O)c2ccc(C)cc2)c1,39.8*,6.0%,-9.2%,0.7%,26.7*,0.8%
O=C(O)c1ccccc1NN=Cc1ccccc1,x,7.0%,x,x,x,x
Cc1ccc(C(=O)Nc2ccc(N3CCN(C)CC3)cc2)cc1,56.3*,2.4%,-21.8%,u,34.3*,5.2%
COc1ccc(Cl)cc1C(=O)Nc1nc2ccccc2[nH]1,3.8,93.1%,45.8%,-9.9%,-1.2,-1.2%
CCC(C)C(=O)Nc1nnc(-c2cccs2)s1 (centres undefined),58.7*,5.1%,-25.9%,-12.1%,64.4*,-14.3%
O=[N+]([O-])c1ccc(N/N=C/c2cccc(O)c2)cc1,113.2*,-8.3%,-45.8%,-2.4%,52.9*,-10.8%
CCOc1ccccc1CNC(=O)CCC(=O)N1CCSc2ccccc21,x,x,x,-0.3%,x,x
O=C(Nc1nc(-c2cccc(Br)c2)cs1)Oc1ccccc1,28.7,-5.1%,-39.5%,6.9%,21.6,-48.8%
CC1CCN(C(=O)c2[nH]cnc2C(=O)N[C@@H](C)C(=O)OCc2ccccc2)CC1,1.9,-2.0%,51.2%,-4.1%,-1.8,-3.2%
